Data: PubChem BioAssay (Tox21)
Results filed as inconclusive are left out. The source made the active and inactive calls. Calls come from the whole dose curve; as a rule, active = well fitted activation curve with a large enough effect in the repeat runs; inconclusive = weak or mixed curves; inactive = no such curve, though single readings can be large or run the other way.

The molecules below were run against Aryl hydrocarbon receptor (Homo sapiens) (UniProt P35869) (assay: qHTS assay to identify small molecule that activate the aryl hydrocarbon receptor (AhR) signaling pathway (AID 743085; note: nearly all actives have a fitted effect of over 15% in size;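 for activation: HG2L7.5c1 human HepG2 liver cells with stably integrated DRE-driven firefly reporter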)). Details: HepG2 AhR-luc (HG2L7.5c1), luciferase, 24 h; series mostly up to 70.3 µM; activation: at the top concentration.
Excerpt: U.S. Tox21 Program National Center for Advancing Translational Sciences [NCATS] NIH Chemical Genomics Center [NCGC] U.S. Environmental Protection Agency [EPA] National Institutes of Environmental Health Sciences [NIEHS] National Toxicology Program [NTP] U.S. Food and Drug Administration [FDA] Tox21 Assay overview: The Aryl hydrocarbon Receptor (AhR), a member of the family of basic helix-loop-helix transcription factors, is crucial to adaptive responses to environmental changes. AhR mediates cellular responses to environmental pollutants such as aromatic hydrocarbons through induction of phase I and II enzymes but also interacts with other nuclear receptor signaling pathways. A cell based HepG2-AhR-luc assay (HG2L7.5c1 cell line, developed by Dr. Michael S. Denison, University of California at Davis, was used to assess the activation of AhR. HepG2 (human hepatocellular carcinoma) cells were stably transfected with an Ah receptor-responsive firefly luciferase reporter gene plasmid containing 20 dioxin responsive elements and luciferase reporter gene. Increased luciferase activity can be used to identify the compounds that induce AhR activation.
Tox21 Assay Protocol Summary: 4000 cells in 5 uL/well were dispensed into white wall/solid bottom 1536-well plates using a Multidrop Combi (Thermo Fisher Scientific Inc., Waltham, MA) dispenser. After the assay plates were incubated at 37C for 5 h, 23 nL of compound or DMSO vehicle was transferred to the assay plates by a pintool station (Kalypsys, San Diego, CA). The plates were incubated at 37C for 24 hr. After 1 ul/well of CellTiter-Fluor reagent (Promega, Madison, WI) was added into the assay plates using a Flying Reagent Dispenser (FRD) (Aurora Discovery, CA), the assay plates were incubated at 37C for 30 min. The fluorescence intensity in the plates was measured using a ViewLux plate reader (PerkinElmer, Shelton, CT), followed by the addition of 4 uL of ONE-Glo Luciferase Assay reagent (Promega) using an FRD (Aurora Discovery). After the assay plates were incubated at room temperature for 30 min, luminescence intensity was measured using a ViewLux plate reader (Perkin Elmer).
% is set by controls: 0 for no effect and ±100 for the full control effect; potency is the fitted concentration of half-maximal effect.

Sequence of Aryl hydrocarbon receptor (Homo sapiens) (P35869 whole entry, looked up): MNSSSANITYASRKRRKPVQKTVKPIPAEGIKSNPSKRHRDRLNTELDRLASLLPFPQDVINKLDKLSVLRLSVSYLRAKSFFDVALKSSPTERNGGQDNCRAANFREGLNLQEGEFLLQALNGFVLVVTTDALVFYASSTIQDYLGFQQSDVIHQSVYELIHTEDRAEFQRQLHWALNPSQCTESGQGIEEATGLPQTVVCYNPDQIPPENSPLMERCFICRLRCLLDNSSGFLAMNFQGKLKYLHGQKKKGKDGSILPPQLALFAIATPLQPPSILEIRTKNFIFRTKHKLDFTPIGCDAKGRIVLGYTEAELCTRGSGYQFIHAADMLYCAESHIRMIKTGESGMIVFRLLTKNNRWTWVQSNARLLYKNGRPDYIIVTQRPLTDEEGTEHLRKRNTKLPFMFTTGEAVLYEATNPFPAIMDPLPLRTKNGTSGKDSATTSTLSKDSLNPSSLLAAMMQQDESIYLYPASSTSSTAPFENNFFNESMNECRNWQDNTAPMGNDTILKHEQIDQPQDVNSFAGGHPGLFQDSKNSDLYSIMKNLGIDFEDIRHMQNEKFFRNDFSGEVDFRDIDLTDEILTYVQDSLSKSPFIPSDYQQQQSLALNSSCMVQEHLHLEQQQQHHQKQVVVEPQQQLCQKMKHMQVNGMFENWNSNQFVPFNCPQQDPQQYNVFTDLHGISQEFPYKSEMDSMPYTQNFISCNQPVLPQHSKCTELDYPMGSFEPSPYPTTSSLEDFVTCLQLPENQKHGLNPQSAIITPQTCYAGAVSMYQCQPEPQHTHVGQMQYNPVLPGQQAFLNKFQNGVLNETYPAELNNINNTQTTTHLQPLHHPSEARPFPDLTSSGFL

Row | SMILES | activation | Potency
1 | CC(O)Cn1cnc2c1c(=O)n(C)c(=O)n2C (stereo not given) | -0.873% [at 32.5 µM] (inactive) | –
2 | COc1cc(OC)c2ccc(=O)oc2c1 | -0.277% (inactive) | –
3 | CC1CCCO1 (stereo not given) | 1.67% (inactive) | –
4 | CCN(CC)CCOc1ccccc1C(=O)CCc1ccccc1 | 0.268% (inactive) | –
5 | C[C@@H]1[C@H](O)[C@@H](C)/C=C/C=C\C=C\C=C\C=C\C=C\C=C\[C@H](O[C@@H]2O[C@H](C)[C@@H](O)[C@H](N)[C@@H]2O)C[C@@H]2O[C@](O)(C[C@@H](O)C[C@@H](O)[C@H](O)CC[C@@H](O)C[C@@H](O)CC(=O)O[C@H]1C)C[C@H](O)[C@H]2C(=O)O (stereo in doubt) | – | inactive
6 | CCCc1nc2c(C)cc(-c3nc4ccccc4n3C)cc2n1Cc1ccc(-c2ccccc2C(=O)O)cc1 | -0.0341% (inactive) | –
7 | CCCCCCCCCCCCCCCCCC(=O)OCC(CC)CCCC (stereo not given) | -1.48% (inactive) | –
8 | CC(=O)C(C)=O | -2.58% [at 95 µM] (inactive) | –
9 | O=C(c1ccccc1)C1CCC1 | -1.42% (inactive) | –
10 | c1ccc(CNc2ncnc3c2ncn3C2CCCCO2)cc1 (stereo not given) | – | 8.63 µM (active)
11 | O=c1[nH][nH]c(=O)c2cc([N+](=O)[O-])ccc12 | 0.668% [at 95 µM] (inactive) | –
12 | CC[C@H]1OC(=O)[C@H](C)[C@@H](O[C@H]2C[C@@](C)(OC)[C@@H](O)[C@H](C)O2)[C@H](C)[C@@H](O[C@@H]2O[C@H](C)C[C@H](N(C)C)[C@H]2O)[C@](C)(O)C[C@@H](C)C(=O)[C@H](C)[C@@H](O)[C@]1(C)O | – | inactive
13 | COc1ccc(N)c([N+](=O)[O-])c1 | 4.27% (inactive) | –
14 | C/C(C=O)=C\c1ccccc1 | 9.83% (inactive) | –
15 | CCOC(=O)C(C)O (stereo not given) | 7.32% [at 95 µM] (inactive) | –
16 | CCCCC(CC)COS(=O)(=O)O (stereo not given) | – | inactive
17 | O=C(O)CCCc1c[nH]c2ccccc12 | -0.0134% (inactive) | –
18 | Cc1ccc(N(CC2=NCCN2)c2cccc(O)c2)cc1 | 1.02% (inactive) | –
19 | CCCCCC | -0.626% (inactive) | –
20 | c1ccc(CCCc2ccncc2)cc1 | -0.295% (inactive) | –

Row | SMILES | activation | Potency
21 | COc1cc(NC(C)CCCN)c2ncccc2c1 (stereo not given) | 3.49% [at 32.5 µM] (inactive) | –
22 | CC(C)C(O)C(C)(C)CO (stereo not given) | 0.729% [at 95 µM] (inactive) | –
23 | O=C1OC[C@H](Cc2cccc(O)c2)[C@H]1Cc1cccc(O)c1 | 4.18% [at 32.5 µM] (inactive) | –
24 | CC(=O)C(=O)CC(C)C | -2.04% (inactive) | –
25 | COC(=O)CC(C(C)=O)C(=O)OC (stereo not given) | -0.38% (inactive) | –
26 | CC(C)(C)NCC(O)COc1cccc2c1C[C@H](O)[C@H](O)C2 (stereo not given in full) | 0.0417% [at 32.5 µM] (inactive) | –
27 | CC(C)C1CCC(C(=O)N[C@H](Cc2ccccc2)C(=O)O)CC1 (stereo not given in full) | 0.021% (inactive) | –
28 | FC(F)(F)C(F)(F)C(F)(F)C(F)(F)CCI | -0.245% [at 32.5 µM] (inactive) | –
29 | CCCCCCOC(=O)CCCCC | 0.317% (inactive) | –
30 | NC(=O)c1ccccc1[N+](=O)[O-] | 2.19% [at 95 µM] (inactive) | –
31 | Nc1ccc(F)cc1 | 3.21% [at 95 µM] (inactive) | –
32 | O=[N+]([O-])C1(Br)COCOC1 | -0.592% (inactive) | –
33 | CC(=O)OCC(C)C | -2.34% (inactive) | –
34 | CC(C(=O)O)c1ccc(C(=O)c2cccs2)cc1 (stereo not given) | -0.645% [at 32.5 µM] (inactive) | –
35 | CCCCCCCCCCCCCOC(=O)CCSCCC(=O)OCCCCCCCCCCCCC | -1.79% [at 32.5 µM] (inactive) | –
36 | O=C(C(=O)c1ccco1)c1ccco1 | -2.72% [at 95 µM] (inactive) | –
37 | CCCCCCCCCCCCCCN(C)C | -2.32% [at 32.5 µM] (inactive) | –
38 | CC(C)(C)CCCCCCOC(=O)c1ccccc1C(=O)OCCCCCCC(C)(C)C | -1.49% (inactive) | –
39 | O=C(O)c1ccc(O)cc1O | -0.151% [at 95 µM] (inactive) | –
40 | Cc1c[nH]c2ccccc12 | 1.51% (inactive) | –
